HCV inh = HCV inhibition; Huh7.5.1 HCVcc-Cre infection, luciferase reporter, 44 h; Potency, µM (top dose mostly 41.8 µM), for inactives: at the top dose activity change, negative = inhibition, usual class: inhibitors; 340,000 tested, 3.4% active; AID 651820; note: potency is the fitted concentration of half-maximal effect; % is set by controls: 0 for no effect and ±100 for the full control effect
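1,000 cells/well; 4 h culture; + compound; + HCVcc-Cre (~0.5 moi); 44 h; luciferase substrate, RT 15 min; read 15 sec.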
CHX counter = counter-screen hit for Shiga toxin inhibitors, cycloheximide; cell reporter, cycloheximide protein synthesis inhibition counterscreen; max response, %; 300,000 tested, 12% active; AID 2314; in the data active = max response mostly above about 13%, no sharp cut-off; inactive = mostly below about 14%; note: read at 38.3 µM for the half of the compounds with a filed dose; 0% is about no effect
Pf growth 96h = P. falciparum growth inhibition at 96 hours; P. falciparum luciferase reporter growth, 96 h; Potency, µM (titrated, usually from 28.7 µM), inactives show at the highest dose activity change, negative = inhibition, usual class: inhibitors; 320,000 tested, 6.9% active; AID 504834; note: potency is the fitted concentration of half-maximal effect; % is set by controls: 0 for no effect and ±100 for the full control effect
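P. falciparum expressing integrated firefly luciferase grown in erythrocytes (2% hematocrit, 0.05% parasitemia final) with compounds for 96 hours at 37 C, 5% CO2. Growth inhibition read as loss of luminescence after adding luciferase detection reagent.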
Shiga inhibitor = Shiga toxin inhibition | AID 2315 | inhibition, % at 38.7 µM | Vero cells, Shiga toxin protein synthesis inhibition reporter | 290,000 tested, 9.2% active; in the data active = inhibition mostly above about 28%, no sharp cut-off; inactive = mostly below about 43%; note: 0% is about no effect
Pf growth 48h = P. falciparum growth inhibition at 48 hours (one generation); 310,000 tested, 5.9% active; Potency, µM (top dose mostly 28.7 µM), for the others: at the top dose activity change, negative = inhibition, most hits filed as inhibitors; P. falciparum luciferase growth in erythrocytes, 48 h; note: potency is the fitted concentration of half-maximal effect; % is set by controls: 0 for no effect and ±100 for the full control effect
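In quantitative HTS format, infected erythrocytes bearing luciferase-reporter parasites were treated for a single generation at 37 C. Luminescence after adding detection reagent served as the growth measure.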
AMA1-RON2 inh = inhibitors of Plasmodium falciparum AMA1-RON2 interaction | AID 720542 | AlphaScreen AMA1-biotinylated RON2 peptide binding | Potency, µM (top dose mostly 58.2 µM), for inactives: at the highest dose activity change, negative = inhibition, usual class: inhibitors | 360,000 tested, 0.2% active;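 note: potency is the fitted concentration of half-maximal effect; 0% = vehicle wells and -100% = peptide control; nearly all actives have a fitted effect of over 45% in size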
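AMA1 (3D7) with his tag at 25 nM final met compounds first, then biotinylated RON2 peptide at 25 nM; detection used donor plus acceptor beads, 10 µg/mL apiece, read by AlphaScreen after 30 min at room temperature.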
* = called active by the depositor; i = inactive; ? = inconclusive; nt = no result given; + = active, no number; [ ] = dose if it differs, or a comment. Compounds with a hit are over-represented: about 21% of the library has one in this group of screens. Unless noted, calls come from the whole dose curve; as a rule, active = well fitted curve in the direction sought with a large enough effect; inconclusive = small, poorly fitted or top-dose-only effect, or another doubt; inactive = no such curve, though single readings can be large; an effect the other way counts as inactive or inconclusive.

SMILES	HCV inh	CHX counter	Pf growth 96h	Shiga inhibitor	Pf growth 48h	AMA1-RON2 inh
O=c1[nH]c(=S)[nH]cc1Oc1ccc(Cl)cc1Cl	2.4%	-3.6	22.1%	-6.3	-14.3%	102.8%
COc1ccc(OCc2cc(C(=O)N3C[C@H]4CC[C@H]3C4)no2)c(Cl)c1	-26.5%	36.0*	3.9%	88.4*	43.1%	7.8%
CC=CC1=C(C(=O)O)N2C(=O)[C@H](NC(=O)[C@H](N)c3ccc(O)cc3)[C@@H]2SC1	nt	-3.1	?	-9.5	-9.3%	nt
Cc1cc(C)n(C(=O)CN(C)S(=O)(=O)c2ccc([N+](=O)[O-])cc2)n1	-12.4%	-6.9	4.0%	-4.3	0.2%	14.9%
CCOC(=O)C1(Cc2ccc(OC)cc2)CCN(C(=O)CCN2CCCC2=O)CC1	-2.7%	16.9*	21.9%	18.7	?	2.2%
O=C(Nc1ccccc1O)c1c(O)c2c([nH]c1=O)CCCC2	14.3%	40.5*	2.6%	115.6*	38.2%	28.5%
COc1ccc(S(=O)(=O)N2CC(=O)Nc3ccccc32)cc1	1.0%	-2.1	?	-3.8	-10.2%	4.3%
C#CCn1c(=NC(=O)c2ccc(Br)s2)sc2cccc(OC)c21	-12.1%	19.4*	?	72.7*	?	-5.1%
CCOC(=O)N1CCN(S(=O)(=O)c2cc(Br)cc3c2N(C(C)=O)C(C)C3)CC1 (configuration not stated)	1.3%	-2.3	0.0%	-12.5	?	-16.0%
O=C(CSc1nc(-c2ccco2)cc(C(F)(F)F)n1)Nc1ccccc1C(F)(F)F	?	6.1	7.38µM*	10.3	17.8%	3.0%
CCOC(=O)c1sc(=NC(=O)CCS(=O)(=O)c2ccccc2)n(C)c1C	1.3%	7.5	5.3%	1.0	0.7%	5.9%
CCN1CCc2nc(N)sc2C1	5.4%	-1.7	-5.5%	-32.1	-2.6%	3.4%
Cc1ccc(S(=O)(=O)/C(C#N)=C/c2c(N3CCOCC3)nc3c(C)cccn3c2=O)cc1	2.1%	1.5	-12.9%	-6.2	2.08µM*	-8.2%
CCc1ncc(CN2CCCC(C(=O)Nc3ccc(-c4cscn4)cc3)C2)cn1 (configuration not stated)	-2.8%	14.6	4.0%	18.6	0.7%	-4.1%
CC(NC(=S)NC1CCCCC1)c1ccc(C(C)(C)C)cc1 (configuration not stated)	?	5.4	-6.6%	1.3	5.86µM*	72.0%
COc1ccc(C2(C)NC(=O)N(CC(=O)Nc3ccc(C)cc3Br)C2=O)cc1OC (configuration not stated)	-26.0%	-2.9	3.7µM*	-10.2	?	-3.1%
O=C(CN1C(=O)CCC1=O)Nc1nc(-c2ccc3ccccc3c2)cs1	0.1%	40.1*	83.8%	96.2*	133.0%	-6.5%
NC(=O)c1cccc(-c2ccnc3c2CC(C(=O)NCc2ccccc2)O3)c1 (configuration not stated)	nt	nt	nt	nt	nt	-4.4%
OCCNc1nc(Nc2ccc(O)cc2)nc2ccccc12	-19.0%	-3.5	5.22µM*	-4.8	1.65µM*	-11.1%
O=[N+]([O-])c1ccc(NN=Cc2ccccc2)nc1	8.6%	nt	nt	nt	nt	54.7%
O=C1OC(Cc2ccccc2)(c2ccccc2)c2ccccc21 (configuration not stated)	nt	nt	nt	nt	nt	2.6%
Cn1c(SCC(=O)Nc2cccc(F)c2)nc2c([nH]c3ccccc32)c1=O	-9.7%	-7.4	-33.6%[1.15 µM]	19.0	-35.9%[1.15 µM]	5.3%
COc1ccc(-c2coc3c(C(=O)Nc4cccnc4)cccc23)c(C)c1	nt	nt	nt	nt	nt	-9.1%
CCCc1cc(C(=O)N/N=C/c2cccn2C)cs1	6.8%	61.8*	2.1%	109.5*	-22.2%	-12.2%
CC1CCN(S(=O)(=O)c2ccc(NC(=O)CN3CCCC(C)C3)cc2)CC1 (configuration not stated)	-20.6%	-2.2	11.7µM*	19.8	nt	0.0%
SMILES	HCV inh	CHX counter	Pf growth 96h	Shiga inhibitor	Pf growth 48h	AMA1-RON2 inh
O=C(c1cccc(Cl)c1)N1CCC(=O)N([C@H](COCc2cccc(Cl)c2)Cc2ccccc2)CC1	nt	13.2	nt	2.8	nt	-9.7%
CC(C)C1Cc2c(sc3ncnc(NN)c23)CO1 (configuration not stated)	?	-4.5	?	1.7	?	78.1%
CC(C)NC(=O)C1CCN(C2CCN(C(=O)c3scc4c3CCCC4)CC2)CC1	?	-2.1	?	9.8	?	4.4%
CC1(C)CC(c2nc(-c3ccccc3)cs2)CCS1 (configuration not stated)	-20.1%	15.9*	3.1%	-1.5	7.2%	11.4%
C#Cc1ccc([C@@H]2C=C(C(=O)N3CCN(Cc4ccccc4)CC3)O[C@H](OCC)[C@H]2CCCO)cc1	?	-3.0	6.57µM*	-2.8	?	-13.2%
CC(C)(C)c1ccc(-c2noc(-c3ccc4c(c3)CCO4)n2)cc1	?	21.4*	183.2%	34.6*	119.4%	3.0%
CCOC(=O)CN(C(=O)CSc1nnc2c(n1)[nH]c1ccc(OC)cc12)c1ccc(F)cc1	-7.5%	8.2	7.5%	-16.7	9.28µM*	2.7%
COc1ccc(CCNc2ccc([N+](=O)[O-])cn2)cc1	?	-3.0	13.1µM*	-2.0	?	9.2%
COc1ccc([C@H]2C[C@@H](O)C[C@@H](CCn3cc(-c4ccccc4)nn3)O2)cc1	nt	nt	nt	nt	nt	-1.8%
CSc1nnc(-c2cc3c(s2)-c2ccccc2CC3)o1	2.51µM*	24.8*	85.0%	79.8*	79.7%	201.1%
CCOC(=O)c1ccc(N2C(=O)c3cccc4c(C(=O)O)ccc(c34)C2=O)cc1	6.0%	1.3	?	nt	-5.9%	-1.3%
O=[N+]([O-])c1ccc(Sc2cccc3cccnc23)c2cccnc12	10µM*	-0.5	?	-4.7	?	-6.1%
CN1CCN(c2ccccc2NC(=O)c2ccc(N3CCCC3)c([N+](=O)[O-])c2)CC1	?	-2.5	-4.5%	18.8	?	-29.7%
COCCN(Cc1nc2ccccc2c(=O)[nH]1)C(=O)COc1cccc(C(C)=O)c1	6.3%	nt	?	nt	?	21.3%
Nc1cccc2c(=O)[nH]ccc12	nt	-2.8	nt	1.5	nt	nt
CCOC(=O)c1ccc(NC(=O)Nc2cccc(C)n2)cc1	-20.2%	-5.1	-11.0%	0.9	-4.9%	-11.7%
CCN(C(=O)C(C)OC(=O)c1nn(-c2ccccc2C(F)(F)F)cc1O)c1ccccc1 (configuration not stated)	10.0%	nt	nt	nt	nt	-4.1%
CCn1ncc(Br)c1C(=O)Nc1ncc(C)s1	-17.5%	26.8	138.2%	68.9*	37.4%	13.0%
COc1ccc(OCc2cc(C(=O)NC(C)Cn3cncn3)no2)c(Cl)c1 (configuration not stated)	nt	39.5*	0.9%	62.3*	15.0%	-1.4%

Source: PubChem
